# Experimental data from paper PMC5540273 (PLoS ONE, 2017).
# Experiments:
# DLK = test system: T1, DLK
# T1 construct: gene MAP3K12
# DMPK2 = test system: T2, DMPK2
# T2 construct: gene CDC42BPG
# DRAK1 = test system: T3, DRAK1
# T3 construct: gene STK17A
# 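Further: kd values determined as follow-up on hits from a single-replicate KINOMEscan panel screen.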
smiles,measurement,setting,value
Cc1cccc(-c2nc(Nc3ccc4[nH]ncc4c3)c3ccccc3n2)n1 [GW857175],Kd,CSNK2A1,100 nM
Cc1ccccc1-n1cnc2c(N)ncnc21 [SKF-97510],Kd,DAPK1,> 10000 nM
Cc1cc(N2Cc3ccccc3C2)nc(Nc2ccc(S(=O)(=O)N3CCOCC3)cc2)n1.Cl [GSK1669917],Kd,DAPK3,> 10000 nM
Cc1ccc(NC(=O)Nc2cc(C(C)(C)C)nn2-c2ccccc2)cc1 [GSK1014915],Kd,DDR2,410 nM
CC(=O)Nc1nc2cnc(Nc3cc(NC(=O)c4cccc(CCC#N)c4)ccc3C)nc2s1,Kd,DDR2,> 10000 nM
COc1ccc(CNC(=O)NC2CCN(c3ccnc(Nc4cc(OC)c(OC)c(OC)c4)n3)C2)cc1 (centres unmarked) [GSK1379748],Kd,DLK,5100 nM
Cc1cc(-c2ccc3c(c2)CC[C@@H](N[C@@H](C)c2ccccc2)C3)cnc1N.Cl [GW412617],Kd,DLK,280 nM
COc1ccc2nc(-c3cccc(C)n3)nc(Nc3ccncc3)c2c1 [GSK204919],Kd,DMPK2,510 nM
Cc1cccc(-c2nc(C)cc(Nc3ccncc3)n2)n1 [GSK257997],Kd,DMPK2,560 nM
Nc1nc(-c2nccs2)c(-c2ccnc3ccccc23)s1 [GW693542],Kd,DMPK,> 10000 nM
C[C@@H]1CCCCN1c1cc(-c2ccc3c(N)n[nH]c3c2)nc(N)n1 [GSK2258759],Kd,DRAK1,88 nM
